FMDV inh: High Throughput Screening for Foot and Mouth Disease Virus Antivirals. AID 1159524, 2015. hit rate 1.2% among 410,000. Potency, µM (doses to about 57.9 µM), usual class: inhibitors. FMDV antiviral cell-based qHTS; calls by dose curve; tested in HEK293T cells; note: read-out not given here; nearly all actives have a fitted effect of over 45% in size
AmpC detergent: qHTS Inhibitors of AmpC Beta-Lactamase (assay with detergent); AmpC hydrolysis of nitrocefin, absorbance 480 nm, 0.01% Triton; Potency, µM (highest dose often 114 µM), hits mostly inhibitors; AID 485294, 2010; hit rate 0.041% among 370,000; note: nearly all actives have a fitted effect of over 25% in size
Target sequence (P00811 whole entry, looked up): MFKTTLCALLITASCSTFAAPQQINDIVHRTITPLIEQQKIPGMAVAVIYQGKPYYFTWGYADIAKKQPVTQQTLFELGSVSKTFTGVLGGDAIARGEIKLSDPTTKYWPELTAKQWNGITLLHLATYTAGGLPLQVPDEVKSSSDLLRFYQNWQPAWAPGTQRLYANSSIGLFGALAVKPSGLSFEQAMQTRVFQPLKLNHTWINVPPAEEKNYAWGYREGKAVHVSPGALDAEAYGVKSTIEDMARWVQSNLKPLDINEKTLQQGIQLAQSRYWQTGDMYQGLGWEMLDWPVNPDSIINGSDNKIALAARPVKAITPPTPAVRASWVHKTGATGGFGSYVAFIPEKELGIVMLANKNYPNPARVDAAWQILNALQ
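AmpC (5.3 nM in the dispensed reagent) in 20 mM phosphate pH 7.0 with 0.01% (detergent screen) or 0.0001% Triton X-100 was preincubated with compounds for 15 min at room temperature. Nitrocefin was then added from an 800 uM solution, and hydrolysis was followed at 480 nm.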
HCV inhibitor: qHTS Assay for Inhibitors of Hepatitis C Virus (HCV); Huh7.5.1 HCVcc-Cre infection, luciferase reporter, 44 h; Potency, µM (highest dose often 41.8 µM), hits mostly inhibitors; hit rate 3.4% among 340,000
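Infectious HCV cell culture screen: compound-treated cells (1,000/well, pre-plated 4 h) are infected with HCVcc-Cre at roughly 0.5 moi and grown 44 h. Infection is quantified by luciferase signal after 15 min substrate incubation at room temperature.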
HCMV inh: qHTS Assay for inhibitors of the human cytomegalovirus (HCMV) | HFF cells, HCMV-luciferase reporter, 72 h; hits give low values | activity change, negative = inhibition, % at 57.5 µM | hit rate 4.5% among 410,000 | AID 1259415, 2018; in the data active = activity change below about -60%; inconclusive = no clear call, values can overlap the other calls; inactive = above about -39%
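Two-dose cell screen: HFF monolayers treated with compounds and infected with luciferase-expressing HCMV at 1 PFU/cell, 72 h at 37C, then lysed for luciferase measurement.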
AmpC no deterg: qHTS Inhibitors of AmpC Beta-Lactamase (assay without detergent) | P00811 | AmpC nitrocefin hydrolysis, absorbance 480 nm, 0.0001% Triton | Potency, µM (top dose mostly 57.1 µM), actives largely listed as inhibitors | hit rate 0.52% among 330,000 | AID 485341, 2010; note: nearly all actives have a fitted effect of over 20% in size
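AmpC (5.3 nM in the dispensed reagent) in 20 mM phosphate pH 7.0 with 0.01% (detergent screen) or 0.0001% Triton X-100 was preincubated with compounds for 15 min at room temperature. Nitrocefin was then added from an 800 uM solution, and hydrolysis was followed at 480 nm.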
Hits are given with their value; - = inactive; ? = inconclusive; . = not tested or not shown; [ ] = remark or other dose. An excerpt weighted towards active compounds, which were near 7.3% of everything screened. Unless noted, calls come from the whole dose curve; as a rule, active = well fitted curve in the direction sought with a large enough effect; inconclusive = small, poorly fitted or top-dose-only effect, or another doubt; inactive = no such curve, though single readings can be large; an effect the other way counts as inactive or inconclusive.

SMILES	FMDV inh	AmpC detergent	HCV inhibitor	HCMV inh	AmpC no deterg
COc1ccc(NC(=O)N2c3ccc(OC)cc3[C@@H](NC(=O)c3ccc(C)s3)[C@H](C)[C@H]2c2ccccc2)cc1	.	.	.	-	.
FC(F)(F)c1cc(CCN2CCNC[C@@H]2c2ccccc2)cc(C(F)(F)F)c1	-	.	?	-	-
CC(Oc1ccccc1)C(=O)Nc1ccc(C(N)=O)cc1 (stereo unspecified)	-	-	-	-	-
COCCn1c(C)cc(C2=NNC(=NC3CC3)SC2)c1C	1.3µM	-	?	-96	-
C=CCN=C1NN=C(c2cc(C)n(CCOC)c2C)CS1	4.5µM	-	-	-96	-
O=C(Nc1ccc(Cl)cn1)C1CCCN(c2ncnc3c2nc2n3CCCCC2)C1 (stereo unspecified)	-	-	?	-	-
O=C(CN(CC1CCCO1)C(=O)c1nsc(Cl)c1Cl)NC1CCCC1 (stereo unspecified)	-	-	-	-66	-
COc1ccc(OCC(NS(=O)(=O)c2ccc(-n3cnnn3)cc2)C(C)C)cc1 (stereo unspecified)	-	?	40µM	-	-
COc1cccc(C(=O)c2cn(CC(=O)NCc3ccccc3)c3nc(C)ccc3c2=O)c1	-	-	.	-	.
O=C(/C=C/c1ccco1)Nc1ccc(F)cc1	-	-	.	-	-
CCOc1ccc(OC(=O)c2c(-c3ccccc3Cl)noc2C)cc1	40µM	-	.	-	.
Brc1ccc(CSc2ccc3nnc(-c4cccnc4)n3n2)cc1	32µM	?	?	-	-
CC(C)c1ccc(NC2CCCN(C(=O)c3ccc(N4CCOCC4)cc3)C2)cc1 (stereo unspecified)	28µM	-	?	-	-
CC(C)c1ccc(/C=C2\SC(=S)N(CCC(=O)NCCCn3ccnc3)C2=O)cc1	-	-	?	-97	-
O=[N+]([O-])c1cc(Br)c(Nc2ccccc2)c([N+](=O)[O-])c1	?	-	?	-85	-
COc1ccccc1CNc1nccn(-c2ccccc2)c1=O	-	-	.	-	.
CCN1C(N(C)CCc2cccs2)=N[C@@H](c2ccccc2)C(C(=O)OC)=C1C	-	?	-	-	-
O=C1CC(NS(=O)(=O)c2ccc([N+](=O)[O-])cc2)CN1c1ccc2c(c1)OCCO2 (stereo unspecified)	-	?	-[8.37 µM]	-	-
COc1cc2c(cc1OC)C1C(=O)c3ccc4c(c3OC1CO2)CC(C(C)C)O4 (stereo unspecified)	?	.	?	-96	.
Cc1cc(C(=O)CCC(=O)Nc2ccc(C(N)=O)cc2)c(C)s1	-	.	.	-	.
N#Cc1cc2c(=O)n3ccccc3nc2n(-c2nnc(SCc3ccc(F)cc3)s2)c1=O	-	-	.	-	.
Cc1ccc(S(=O)(=O)N2[C@@H](Cc3ccccc3)CO[C@H]2CC(=O)c2cccs2)cc1	-	.	.	-	.
COC(=O)c1c(-c2ccc(OC)cc2)sc2cc3c(cc12)OCO3	-	-	11µM	-	-
CN=C1NN=C(c2cc(C)n(-c3c(C)n(C)n(-c4ccccc4)c3=O)c2C)CS1	-	-	-	-	-
CCC[C@H]1[C@H](N(C)Cc2ccccc2)CC[C@@]23CCCN2C(=O)CCC[C@@H]13	.	.	.	-	.
CC(C)c1ccc(NC(=S)NC2CCCCCC2)cc1	-	-	-	-	-
Cc1csc(NC(=O)c2ccc(Cl)cc2[N+](=O)[O-])n1	-	-	1.6µM	-	-
O=C(c1cnc2ccccn2c1=O)N1CCCc2ccccc21	-	?	-	-64	-
O=C(NC1CCCCC1)C(c1cccs1)N(C(=O)c1ccccn1)c1ccccc1 (stereo unspecified)	-	-	-	-	-
Cc1nnc(C)n1/N=C/c1ccc(O)cc1	-	-	-	-	-
